Screening results from PubChem BioAssay.
The full list was thinned out, with hits kept by preference.
Tg IFNy HTS: T. gondii growth inhibition under IFN-gamma; Toxoplasma gondii growth in IFN-gamma-treated host cells; active compounds read low; activity change, negative = inhibition, % (concentration not given with the values); 69,000 tested, 3.8% active; in the data active means activity change below about -70%, passing the limit was not always enough;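 further: host cells are HeLa cells infected with Toxoplasma gondii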
The depositor's hits bear a star; i = inactive; ! = not active in a repeat.

SMILES	Tg IFNy HTS
O=C(O)CN1C[C@H]2CN(c3ccccc3)C(=O)[C@@H]2C1	60
CCn1c(C2CCCN(C(=O)Cn3nc4ccccc4n3)C2)nn(C)c1=O (stereo not given)	16
Cc1ccc(NC(=O)c2nnn(Cc3nc(-c4ccc(Cl)cc4)oc3C)c2C)c(C)c1	15
CC(C)COc1ccc(-c2noc(-c3c(O)c4ccc(F)cc4[nH]c3=O)n2)cc1	-21
O=C(Nc1ccc(Br)cc1)N1CCC2(CC1)Nc1ccccc1-n1cccc12	i
CC[C@H](C)[C@@H]([C@@H](CC(=O)N1CCC[C@H]1[C@H](OC)[C@@H](C)C(=O)N[C@@H](Cc1ccccc1)c1nccs1)OC)N(C)C(=O)[C@@H](NC(=O)[C@H](C(C)C)N(C)C)C(C)C	-84*
CCCCCCCC(=O)OCC(=O)[C@@]1(O)CC[C@H]2[C@@H]3CCC4=CC(=O)CC[C@]4(C)[C@H]3[C@@H](O)C[C@@]21C	-5
CCC(c1ccc(F)cc1)n1cc(C(=O)NC(c2ccncc2)c2cccs2)nn1 (stereo not given)	12
CCS(=O)(=O)N1CCc2cc(OC)c(OC)cc2C1c1ccc(OC)c(OC)c1 (stereo not given)	36
Cn1cc(CN2CC[C@H]3[C@@H]2CCN3C(=O)c2ccsc2)cn1	7
Cc1cc(C)n(Cc2nc(-c3ccc(NC(=O)C(C)(C)C)cc3)oc2C)n1	77
COc1ccc(NC(=O)c2cncc(NS(=O)(=O)c3ccc(Br)cc3)c2)cc1OC	49
COc1ccc(CNC(=O)c2nnn(Cc3nc(-c4ccc(C)cc4)oc3C)c2C)c(OC)c1	-99*
Cc1ccc(-c2nc3c(s2)CN(S(=O)(=O)c2ccccc2Cl)CC3)cc1	-56
COc1ccc2cc1Oc1ccc(cc1)C[C@H]1c3cc(c(OC)cc3CCN1C)Oc1c(OC)c(OC)cc3c1[C@H](C2)N(C)CC3	-71*!
CSc1sc(C(=O)Nc2cc(C(F)(F)F)cc(C(F)(F)F)c2)c2c1C=CCC2	-55
Cc1cccc(-n2c(SCC(N)=O)nnc2-c2cccs2)c1C	-3
CC(=O)OC[C@H]1O[C@@H](Sc2cccc3cccnc23)[C@H](OC(C)=O)[C@@H](OC(C)=O)[C@H]1OC(C)=O	4
Clc1ccc(-c2cn[nH]c2C2CCCNC2)cc1 (stereo not given)	1
COc1ccc(-c2noc(CC(=O)NCc3ccccc3)c2-c2ccc(OC)cc2)cc1	-62
CC1(C)[C@@H](O)CC[C@]2(C)[C@H]3C(=O)C=C4[C@@H]5C[C@@](C)(C(=O)O)CC[C@]5(C)CC[C@@]4(C)[C@]3(C)CC[C@@H]12	10
Cn1cc(N2CC3(CCN(C(=O)c4cnccn4)C3)CC2=O)cn1 (stereo not given)	7
O=C(C1CCC1)N1CCc2cc(-c3csc(C4CC4)n3)ccc21	-10
Cc1cccc(OCCCN(C)C(=O)CN)c1C	13
CCc1ccc(CNC(=O)Cn2ncc3c(N4CCN(c5ccccn5)CC4)ncnc32)cc1	31
SMILES	Tg IFNy HTS
Cc1nc(C)c(Oc2ccc(Cl)cc2Cl)c(Sc2cccc(C(F)(F)F)c2)n1	-107*
O=C(O)C1CC(N2CCCC2)CCN1S(=O)(=O)c1cccc(F)c1 (stereo not given)	3
Cn1cc(N2CC3(CCN(CCO)C3)CC2=O)cn1 (stereo not given)	-87*
Cc1ccc2c(C)c(C(=O)N3CCC4(CN(C)C(=O)O4)C3)oc2c1 (stereo not given)	4
CC[C@@H](C(=O)[C@@H](C)[C@@H](O)[C@H](C)[C@@H]1O[C@@H]([C@@H](CC)C(=O)O)CC[C@@H]1C)[C@H]1OC2(C=C[C@@H](O)[C@]3(CC[C@@](C)(C4CC[C@](O)(CC)[C@H](C)O4)O3)O2)[C@H](C)C[C@@H]1C (stereo not given in full)	-84*
CN(C(=O)c1nc(-c2cn(C)cn2)n2ccccc12)c1ccccc1	4
CCc1nc(OCC(=O)Nc2ccc(Cl)c(C(F)(F)F)c2)c2ccccc2n1	-14
Cc1sc2ncnc(NCc3ccco3)c2c1C	-3
O=C1CN2Cc3c(ccc(Cl)c3Cl)N=C2N1	-83*!
COc1ccc(-c2nc(CCNC(=O)c3c(F)cccc3F)cs2)cc1	i
O=C(c1cccnc1)N1CCc2c([nH]c3ccccc23)C1c1ccc(Cl)cc1 (stereo not given)	-114*
CCn1nc(C)cc1C(=O)Nc1ccc(Cl)c(C(=O)OC(C)C)c1	-16
COc1ccc(Cl)cc1Nc1nc(C)cc(C)c1C#N	-79*
Cc1cn([C@@H]2C[C@@H](O)[C@H](CO)O2)c(=O)[nH]c1=O	1
COc1ccc(NC(=O)NCCNc2nnnn2-c2ccccc2)cc1	-9
C=CC(=O)Nc1ccc2ncnc(Nc3cccc(Br)c3)c2c1	-45
Cc1noc(C)c1CC(=O)NC(C)c1cc(=O)[nH]c(N2CCC(C)CC2)n1 (stereo not given)	21
CN1CCN(S(=O)(=O)c2ccc(C(=O)NC3CCCCC3)cc2)CC1	-6
O=C(O)c1cc2nc3c(c(C(F)(F)F)n2n1)CCC3	-34
Cc1nc(N2CCOC(C(F)(F)F)C2)c2ccsc2n1 (stereo not given)	-7
COCCN1C(=O)CCc2cc(NS(=O)(=O)c3ccc(F)c(C)c3)ccc21	-20
COCCOC(=O)C1=C(C)NC(C)=C(C(=O)OC(C)C)C1c1cccc([N+](=O)[O-])c1 (stereo not given)	7
CC1(C)Cc2ccccc2CN1C(=O)c1cn(CC2CCCNC2)nn1 (stereo not given)	2
COc1cccc(-c2nc(Cn3ccn4nc(-c5cccs5)cc4c3=O)c(C)o2)c1OC	-97*
COc1cccc(CNC(=O)c2nc3c(o2)CN(C(=O)c2cccc(F)c2)C3)c1	57
SMILES	Tg IFNy HTS
O=C(c1ccccn1)N1CCO[C@@H]2[C@H]1CC[C@H]2OCc1cccnc1	51
Cc1nc(-c2ccc(Cl)cc2)sc1CCNC(=O)c1ccc(F)c(F)c1	-77*
O=c1[nH]c(=O)n([C@H]2C[C@H](O)[C@@H](CO)O2)cc1Br	-45
CCOc1cccc(-c2ccccc2C(N)=O)c1	4
Cc1cc(C)c(NC(=O)c2nc(Nc3ccccc3)c3ccccc3n2)c(C)c1	-78*
Cc1ccc(S(=O)(=O)Nc2ccc3c(c2)CCC(=O)N3C)cc1Cl	-39
CCN1CCC2(CC1)OC(=O)C(C)=C2C(=O)Nc1ccccc1C(=O)OC	-4
O=C(c1n[nH]c2c1CCCC2)N1CCCC(n2nc(-c3ccco3)ccc2=O)C1 (stereo not given)	-4
CCC(=O)Nc1cccc(-c2cn3ccc(C)cc3n2)c1	-12
C[C@@H]1CC[C@]2(C(=O)O)CC[C@]3(C)C(=CCC4[C@@]5(C)CC[C@H](O)C(C)(C)C5CC[C@]43C)C2[C@H]1C (stereo not given in full)	10
Cc1ccc(NC(=O)c2nc(Nc3ccccc3)c3ccccc3n2)cc1	-6
CC1=CC(C)(C)N2C(=O)C3(NC(=O)c4ccccc4N3)c3cccc1c32 (stereo not given)	380
CCOC(=O)c1cn[nH]c1NC(=S)Nc1cccc(C(F)(F)F)c1	-34
CN(C)C(=O)COCC1CN(C2CCOC2)Cc2ccnn2C1 (stereo not given)	235
CCc1ccc(NC(=O)N2CCC3(CC2)c2cccn2-c2ccc(C)cc2N3CC)cc1	-47
COc1ccc2c(O[C@H]3CC4C(=O)N(C)CCCC/C=C\[C@@H]5C[C@@]5(C(=O)NS(=O)(=O)C5CC5)NC(=O)[C@@H]4C3)cc(-c3nc(C(C)C)cs3)nc2c1C (stereo not given in full)	-74*
C[C@@H]1CN([C@@H](C)CO)S(=O)(=O)c2ccc(C#Cc3cccc(F)c3)cc2O[C@@H]1CN(C)S(=O)(=O)c1cn(C)cn1	32
CC(C)C(=O)Nc1ncnc2nc[nH]c12	-52
C[C@]12CCC(=O)C=C1[C@@H]1C[C@@H]1[C@H]1[C@@H]3[C@@H]4C[C@@H]4[C@@]4(CCC(=O)O4)[C@@]3(C)CC[C@@H]12	-85*
CCN1c2cc(C)ccc2-n2cccc2C12CCN(C(=O)Nc1ccc(Br)c(C)c1)CC2	-14
